Bioassay records deposited in PubChem BioAssay by National Center for Advancing Translational Sciences (NCATS).
DT40 TDP1 CPT: growth inhibition of DT40 Tdp1-/-;hTDP1 cells with camptothecin (screen for TDP1 inhibitors); chicken DT40 Tdp1-/-;hTDP1 cells + 20 nM CPT, ATP luminescence, 48 h; Potency, µM (top dose mostly 46.2 µM), inactives show top-dose activity change, negative = growth inhibition, most hits filed as inhibitors; 12% of 420,000 active; note: nearly all actives have a fitted effect of over 55% in size
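Cell growth measured by CellTiter-Glo luminescence after a minimum 48 h, 37 C compound exposure with 20 nM CPT in Tdp1-knockout DT40 cells stably expressing hTDP1, seeded 400/well; qHTS titration format.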
TDP1 cell noCPT: qHTS for Inhibitors of human tyrosyl-DNA phosphodiesterase 1 (TDP1): qHTS in cells in absence of CPT. DT40 Tdp1-/- hTDP1 cells, no CPT, ATP luminescence, 48 h. Potency, µM (titrated, usually from 46.2 µM), for the others: at the highest dose activity change, negative = growth inhibition, actives largely listed as inhibitors. 15% of 420,000 active. AID 686978, 2013; note: nearly all actives have a fitted effect of over 55% in size
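Seeded 400 DT40-hTDP1 cells/well (vehicle DMSO, no 20 nM CPT); pinned compounds; ≥48 hr at 37 °C; CellTiter-Glo luminescence as viability measure.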
KB-3-1 tox: KB-3-1 parental cell cytotoxicity; KB-3-1 viability, CellTiter-Glo ATP luminescence, 72 h; Potency, µM (highest dose often 46.1 µM), hits mostly cytotoxic; 1.4% of 400,000 active; note: nearly all actives have a fitted effect of over 60% in size
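Cytotoxicity in the drug-sensitive parental line KB-3-1 was scored as loss of CellTiter-Glo luminescence following 72 h incubation with compound. Values come from curve fitting of normalized concentration-response data.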
HT1080 IDH1KD tx: kills HT-1080 cells with IDH1 knockdown. 2% of 360,000 active. HT-1080 IDH1 knockdown viability, ATP luminescence, 48 h. Potency, µM (doses to about 46.1 µM), for inactives: at the highest dose activity, negative = toxicity, hits mostly cytotoxic;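 note: 0% = DMSO wells and -100% = cell-free medium wells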
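HT-1080-IDH1KD cells (IDH1 knocked down), 750/well in RPMI with 5% FBS, treated with compound 48 h at 37 degrees C. Viability by CellTiter-Glo luminescence, normalised to DMSO and no-cell wells; concentration-response curves classed.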
KB-V1 MDR tox: kills drug-selected multidrug resistant KB-V1 cells; KB-V1 MDR cells viability, CellTiter-Glo, 72 h; Potency, µM (series often up to 46.1 µM), actives largely listed as cytotoxic; AID 1347076; 3.4% of 400,000 active; note: nearly all actives have a fitted effect of over 60% in size
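Cytotoxicity toward P-gp-expressing KB-V1 cells was determined as loss of CellTiter-Glo luminescence after 72 h at 37 degrees C. Compounds were tested in quantitative HTS format across a concentration range, with curves fitted to normalized data.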
HT1080NT lethal: kills 2HG-producing HT-1080-NT fibrosarcoma cells; HT-1080-NT fibrosarcoma viability, CellTiter-Glo ATP luminescence, 48 h; Potency, µM (top dose mostly 46.1 µM), inactives show at the highest dose activity, negative = less viability, most hits filed as cytotoxic; 1.6% of 360,000 active;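 note: NT is the 2HG producing partner of a matched IDH1 knockdown line; 0% = DMSO-treated cells and -100% = media-only wells without cells; nearly all actives have a fitted effect of over 55% in size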
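HT-1080-NT fibrosarcoma cells (2HG-overproducing), 750 cells/well in RPMI with 5% FBS, dosed after 2 h and incubated 48 h at 37C. CellTiter-Glo luminescence normalized to DMSO and no-cell wells; concentration-response curves fitted and classed.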
Active calls of the source: *; i = inactive; ? = inconclusive; · = no result given; [ ] = dose if it differs, or a comment. Most compounds without a hit are left out; they make up all but 19% or so of the library. Calls come from the whole dose curve; as a rule, active = well fitted curve in the direction sought with a large enough effect; inconclusive = small, poorly fitted or top-dose-only effect, or another doubt; inactive = no such curve, though single readings can be large; an effect the other way counts as inactive or inconclusive. Unless noted, % is set by controls: 0 for no effect and ±100 for the full control effect; potency is the fitted concentration of half-maximal effect.

SMILES	DT40 TDP1 CPT	TDP1 cell noCPT	KB-3-1 tox	HT1080 IDH1KD tx	KB-V1 MDR tox	HT1080NT lethal
COc1cc(C(=O)NCCSc2c(C)[nH]c3ccccc23)cc(OC)c1OC	?	15µM*	i	·	i	·
CCCn1ncc(CN2CCC(C(=O)Nc3cccc(-c4cccc(F)c4)c3)CC2)c1C	15µM*	?	?	?	i	21µM*
CCn1c(CSCc2ccc(F)cc2)nnc1SCC(=O)N1CCN(c2ccccc2)CC1	?	23µM*	i	-2%	?	-14%
O=C(/C=C/c1ccco1)NC(=S)NNC(=O)c1ccco1	16µM*	21µM*	i	?	i	?
CCOc1cc(/C=C2\SC(=Nc3ccc(CC)cc3)NC2=O)ccc1OCC(=O)O	-3%	-8%	i	11%	i	14%
O=C(Cc1ccc(S(=O)(=O)N2CCOCC2)s1)N1CCN(S(=O)(=O)c2cccc(Cl)c2)CC1	16µM*	16µM*	i	-14%	i	0%
CCc1noc(C)c1C(=O)N(CC)c1nc2c(C)cccc2s1	?	18µM*	i	-5%	i	0%
Fc1ccc(NCc2cccn2-c2nnc(N3CCOCC3)s2)cc1	-18%	-27%	i	·	?	·
Cc1ccc(NC(=O)Cn2c(C)cc(C)c(C#N)c2=O)cc1F	6%	-19%	i	·	i	·
COc1ccc(C(=O)NC(C(=O)N2CCN(C/C=C/c3ccccc3)CC2)C(C)C)cc1 (centres undefined)	18µM*	?	i	-9%	i	-8%
O=C(CSc1nnc(-c2cccc(Cl)c2)o1)N1CCc2ccccc21	1%	11%	i	·	?	·
CCc1[nH]nc(C(=O)NC2CCCN(Cc3ccccc3F)C2)c1C (centres undefined)	-22%	-8%	i	-5%	i	1%
CC1CCc2nc(NC(=O)Nc3ccc4c(c3)OCO4)sc2C1 (centres undefined)	?	?	13µM*	?	i	-20%
O=C(NCCCc1nc2ccccc2n1CCCCOc1ccccc1)C1CCCCC1	?	13µM*	?	·	?	·
Cc1cc(C2=CC(=O)C[C@H](c3ccc4c(c3)OCO4)C2)ccc1F	-18%	-28%	i	-8%	i	-2%
CCn1cc(CN2CCC(n3nccc3NC(=O)c3ccccc3OC)CC2)cn1	5%	-1%	i	0%	i	-3%
Nc1nc2ccccc2n1C(=O)c1cccs1	?	?	i	-14%	?	?
Cc1nn(CC(=O)Nc2cc(S(=O)(=O)N(C)C)ccc2Cl)c(C)c1[N+](=O)[O-]	-19%	-22%	i	-3%	21µM*	8%
Cc1cnc(C(=O)Nc2ccc(C)c(S(=O)(=O)N3CCCCC3)c2)cn1	-2%	-21%	i	-6%	i	1%
Brc1ccc(CNc2nc3ccccc3n2CCN2CCCCC2)cc1	?	23µM*	i	?	i	?
CC1CCc2c(sc(NC(=O)CN3CCN(C(=O)c4ccco4)CC3)c2C#N)C1 (centres undefined)	18µM*	26µM*	i	-3%	i	0%
COc1ccncc1-c1ccccc1C1=CC(=O)CC(C)(C)C1=O	-12%	?	i	5%	i	7%
COc1ccc(N2CCN(C(c3ccc(C)cc3)c3nnnn3C(C)(C)C)CC2)cc1 (centres undefined)	?	14µM*	i	·	i	·
Cc1nnc(SCC(=O)NC2CCCCC2)n1-c1ccccc1	2%	2%	i	12%	i	-1%
